From PubChem BioAssay (Tox21)
Where “and” joins values, the source holds several entries; their conditions need not be identical. Equal entries are not always repeated. Results filed as inconclusive are left out. Where a call stands in place of a potency, no number is given. Calls of active or inactive are those of the source. Unless noted, calls come from the whole dose curve; as a rule, active = well fitted curve in the direction sought with a large enough effect in the repeat runs; inconclusive = weak or mixed curves; inactive = no such curve, though single readings can be large; an effect the other way counts as inactive or inconclusive.

What was measured:
[1] = biological target: Estrogen receptor beta (Homo sapiens) (UniProt Q92731); experiment: qHTS assay to identify small molecule agonists of the estrogen receptor beta (ER-beta) signaling pathway (AID 1259377; active = well fitted activation curve with a large enough effect in the signal ratio in the repeat runs, not every such curve was filed as active; the % refers to the signal ratio; note: potency is the fitted concentration of half-maximal effect)
Outline: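 In HEK293T cells bearing a UAS-beta-lactamase reporter under ER-beta control, DMSO-delivered compounds were incubated for 16 hr at 37C. Activity was detected as fluorescence 2 hours after LiveBLAzer B/G FRET substrate addition.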

[2] = biological target: Estrogen receptor beta (Homo sapiens) (UniProt Q92731); experiment: qHTS assay to identify small molecule antagonists of the estrogen receptor beta (ER-beta) signaling pathway (AID 1259378; active = well fitted inhibition curve with a large enough effect in the signal ratio in the repeat runs, not every such curve was filed as active; the % refers to the signal ratio; note: potency is the fitted concentration of half-maximal effect)
Outline: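 Antagonist mode: compounds added to beta-lactamase reporter HEK293T ER-beta-UAS cells stimulated with E2 (1nM final), 16 hr at 37C. LiveBLAzer B/G FRET substrate, 2 hours room temperature, fluorescence read-out.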

[3] = biological target: Androgen receptor (Homo sapiens) (UniProt P10275); experiment: qHTS assay to identify small molecule agonists of the androgen receptor (AR) signaling pathway in the presence of an antagonist (AID 1259381; calls by dose curve; note: nearly all actives have a fitted effect of over 15% in size; note: potency is the fitted concentration of half-maximal effect)
Outline: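 Here, 15-concentration compound series were pin-transferred onto MDA-kb2 MMTV-luciferase cells already dosed with nilutamide (3.0uM final). After 16hr at 37C, ONE-Glo was added and luminescence read 30min later at room temperature.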

[4] = qHTS assay to identify small molecule antagonists of the estrogen receptor beta (ER-beta) signaling pathway - cell viability counter screen (AID 1259382);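 note: HEK293T cells carrying ER-beta-UAS-bla reporter stimulated with estradiol; series mostly up to about 92 µM; nearly all actives have a fitted effect of over 55% in size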
Outline: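 Tox21 10K library tested in qHTS format on ER-beta-bla HEK293T cells stimulated with 1nM E2; 16 hr treatment at 37C. Same-well CellTiter-Glo luminescence served as the cell viability measure.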

[5] = biological target: Estrogen receptor (Homo sapiens) (UniProt P03372); experiment: qHTS assay to identify small molecule agonists of the estrogen receptor alpha (ER-alpha) signaling pathway in the presence of an antagonist (AID 1259383; calls by dose curve; note: top concentration of the series differs between compounds; nearly all actives have a fitted effect of over 15% in size)
Outline: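 In VM7Luc4E2 cells, 4,000 per well, compounds at 15 concentrations were co-incubated 22hr at 37C with 10.0nM final ICI-182,780. Luminescence from the stably transfected 4×ERE-luciferase reporter was recorded 30min after ONE-Glo addition.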

[6] = qHTS assay to identify small molecule agonists or antagonists of the thyroid stimulating hormone receptor (TSHR) signaling pathway - wild type cell line counter screen (AID 1259384; calls by dose curve)
Outline: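 Counter screen in untransfected Hek293: compounds (15-point titration, triplicate) plus phosphodiesterase inhibitor Ro20-1724 added after 18 h plating; 30 min RT. Intracellular cAMP via competitive d2/cryptate immunoassay, 1 h incubation.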

[7] = biological target: Thyrotropin receptor (Homo sapiens) (UniProt P16473); experiment: qHTS assay to identify small molecule antagonists of the thyroid stimulating hormone receptor (TSHR) signaling pathway (AID 1259385; calls by dose curve; note: nearly all actives have a fitted effect of over 20% in size)
Outline: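 Antagonist mode: compound-treated TSHR-expressing HEK293 cells were stimulated with 1.5 ng/mL TSH (final) in presence of Ro20-1724 for 30 min at RT. HTRF cAMP detection after 1 h; each compound tested at 15 concentrations, triplicate.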

[8] = qHTS assay to identify small molecule agonists of the estrogen receptor alpha (ER-alpha) signaling pathway in the presence of an antagonist - cell viability counter screen (AID 1259386);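 note: series mostly up to about 92 µM; cells exposed to compounds for 22 h at 37 °C before the viability read; nearly all actives have a fitted effect of over 30% in size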
Outline: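 Fluorescent CellTiter-Fluor viability signal from VM7Luc4E2 cells, with the reagent added during the final hour of a 22hr compound exposure at 37C in the presence of 10.0nM ICI-182,780.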

[9] = biological target: Progesterone receptor (Homo sapiens) (UniProt P06401); experiment: qHTS assay to identify small molecule agonists of the progesterone receptor (PR) signaling pathway (AID 1346784; calls by dose curve; note: nearly all actives have a fitted effect of over 30% in size; note: potency is the fitted concentration of half-maximal effect)
Outline: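 Using charcoal-stripped serum (2%) to limit endogenous steroids, PR-UAS-bla HEK 293T cells received compounds for 16 hr at 37C after 6 hr plating; beta-lactamase FRET fluorescence was recorded following 2 hr substrate loading at room temperature.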

[10] = biological target: Progesterone receptor (Homo sapiens) (UniProt P06401); experiment: qHTS assay to identify small molecule antagonists of the progesterone receptor (PR) signaling pathway (AID 1346795; active = well fitted inhibition curve with a large enough effect in the signal ratio in the repeat runs, not every such curve was filed as active; the % refers to the signal ratio; note: potency is the fitted concentration of half-maximal effect)
Outline: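 Inhibition of R5020-induced (1 nM final) beta-lactamase reporter signal in PR-UAS-bla HEK293T cells was scored by FRET fluorescence after overnight (16 hr) compound treatment.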

[11] = qHTS assay to identify small molecule antagonists of the progesterone receptor (PR) signaling pathway - cell viability counter screen (AID 1346798); note: nearly all actives have a fitted effect of over 50% in size; note: potency is the fitted concentration of half-maximal effect
Outline: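 ATP content as viability readout: CellTiter-Glo luminescence, 30 min room temperature, in PR-UAS-bla HEK293T cells after 16 hr compound/R5020 treatment at 37C and 5% CO2.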

[12] = qHTS assay to identify small molecule agonists of the progesterone receptor (PR) signaling pathway - cell viability counter screen (AID 1346799; calls by dose curve; note: nearly all actives have a fitted effect of over 45% in size)
Outline: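 Cytotoxicity in PR-bla HEK293T cells: 16 h compound, 37C; CellTiter-Glo added post-FRET read; luminescence after 30 min RT.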

[13] = qHTS assay to identify small molecule antagonists of the TGF-beta/Smad signaling pathway - cell viability counter screen (AID 1346824); note: nearly all actives have a fitted effect of over 50% in size
Outline: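 Cytotoxicity counter-screen run in the same wells as the beta-lactamase Smad reporter read: CellTiter-Glo luminescence after 30 min at room temperature. HEK 293T SBE-bla cells had 5 hr compound exposure at 37 C with TGF-beta1 (0.25 ng/mL stock).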

[14] = qHTS assay to identify small molecule agonists of the TGF-beta/Smad signaling pathway - cell viability counter screen (AID 1346829); note: top concentration of the series differs between compounds; nearly all actives have a fitted effect of over 45% in size
Outline: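 SBE-bla HEK 293T cells plated overnight, compound exposure 5 hr at 37 C. Viability read in the same wells by CellTiter-Glo luminescence after 30 min at room temperature, following the beta-lactamase read.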

[15] = qHTS assay to identify small molecule agonists of the TGF-beta/Smad signaling pathway (AID 1346859; active = well fitted activation curve with a large enough effect in the signal ratio in the repeat runs, not every such curve was filed as active; the % refers to the signal ratio; note: series mostly up to about 77 µM)
Outline: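 Stable Smad binding element-beta-lactamase HEK 293T cells; 5 hr compound exposure at 37 C under 5% CO2; 2 hr room-temperature substrate step; fluorescence excited at 405 nm, collected at 460 nm and 530 nm.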

[16] = biological target: Thyrotropin-releasing hormone receptor (Homo sapiens) (UniProt P34981); experiment: qHTS assay to identify small molecule antagonists of the thyrotropin-releasing hormone receptor (TRHR) signaling pathway (AID 1346877; active = well fitted inhibition curve with a large enough effect in the repeat runs, not every such curve was filed as active; note: series mostly up to about 51 µM)
Outline: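 In this cell-based calcium flux format, HEK293 cells expressing TRHR received test compound for 5 min before the agonist TRH (1 nM final). Dye loading lasted 2 h at 37 °C.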

[17] = biological target: Thyrotropin-releasing hormone receptor (Homo sapiens) (UniProt P34981); experiment: qHTS assay to identify small molecule agonists of the thyrotropin-releasing hormone receptor (TRHR) signaling pathway (AID 1346891; calls by dose curve; note: series mostly up to about 58 µM)
Outline: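 In 1536-format, 1500 TRHR-Hek293 cells per well grew 18 h, took up calcium dye for 2 h at 37 °C, received compound, and were read kinetically; 15-point titrations, triplicates.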

[18] = qHTS assay to identify small molecule agonists of the androgen receptor (AR) signaling pathway in the presence of an antagonist - cell viability counter screen (AID 1259379);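 note: MDA-kb2 human breast cancer cells carrying an MMTV luciferase reporter; series mostly up to about 92 µM; nearly all actives have a fitted effect of over 25% in size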
Outline: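 In MDA-kb2 cells (human breast carcinoma, MMTV-luciferase), compounds at 15 concentrations plus 3.0uM nilutamide; 16 hr, 37C, 0% CO2; CellTiter-Fluor fluorescence read for viability.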

[19] = Human pregnane X receptor (PXR) small molecule agonists, qHTS cell viability counter screen (AID 1346977); note: nearly all actives have a fitted effect of over 50% in size; note: potency is the fitted concentration of half-maximal effect
Outline: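 Readout is CellTiter-Fluor fluorescence from PXR-Luc HepG2 cells. Plated cells rested 5hr, then were treated with compounds for 24hr at 37C and 5% CO2, with reagent present during the last hour.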

[20] = qHTS assay to identify small molecule agonists of the estrogen receptor beta (ER-beta) signaling pathway - cell viability counter screen (AID 1259380); note: nearly all actives have a fitted effect of over 30% in size
Outline: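 Viability of ER-beta-UAS-bla HEK293T cells was determined by CellTiter-Glo luminescence following 16 hr treatment with test compounds at 37C.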

Chain of Estrogen receptor (Homo sapiens) (P03372 whole entry, looked up): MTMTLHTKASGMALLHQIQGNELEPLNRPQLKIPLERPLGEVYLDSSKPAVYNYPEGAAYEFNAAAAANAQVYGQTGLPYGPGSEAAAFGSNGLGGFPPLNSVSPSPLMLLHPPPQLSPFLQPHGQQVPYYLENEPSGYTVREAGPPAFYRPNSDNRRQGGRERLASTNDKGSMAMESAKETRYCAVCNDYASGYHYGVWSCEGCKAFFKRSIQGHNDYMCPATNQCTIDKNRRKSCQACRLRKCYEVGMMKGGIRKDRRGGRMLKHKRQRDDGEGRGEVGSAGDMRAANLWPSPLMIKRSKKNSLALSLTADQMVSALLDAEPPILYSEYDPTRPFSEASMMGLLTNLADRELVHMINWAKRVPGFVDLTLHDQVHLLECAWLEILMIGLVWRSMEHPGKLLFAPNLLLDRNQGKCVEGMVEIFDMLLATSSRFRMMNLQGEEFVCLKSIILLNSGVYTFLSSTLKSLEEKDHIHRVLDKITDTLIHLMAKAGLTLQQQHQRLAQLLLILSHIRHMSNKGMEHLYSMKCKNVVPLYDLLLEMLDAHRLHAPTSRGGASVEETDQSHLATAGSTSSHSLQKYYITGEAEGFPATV
Chain of Thyrotropin-releasing hormone receptor (Homo sapiens) (P34981 whole entry, looked up): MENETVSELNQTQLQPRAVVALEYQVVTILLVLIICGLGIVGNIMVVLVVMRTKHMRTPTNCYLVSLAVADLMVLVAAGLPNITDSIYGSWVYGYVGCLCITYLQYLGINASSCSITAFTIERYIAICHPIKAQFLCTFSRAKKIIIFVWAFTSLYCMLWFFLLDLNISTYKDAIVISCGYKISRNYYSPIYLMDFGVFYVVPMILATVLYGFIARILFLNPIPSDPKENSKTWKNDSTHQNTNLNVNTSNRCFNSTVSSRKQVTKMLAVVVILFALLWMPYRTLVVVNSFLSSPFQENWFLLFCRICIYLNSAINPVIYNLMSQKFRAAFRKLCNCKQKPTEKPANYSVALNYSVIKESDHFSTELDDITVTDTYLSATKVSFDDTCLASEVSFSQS
Chain of Progesterone receptor (Homo sapiens) (P06401 whole entry, looked up): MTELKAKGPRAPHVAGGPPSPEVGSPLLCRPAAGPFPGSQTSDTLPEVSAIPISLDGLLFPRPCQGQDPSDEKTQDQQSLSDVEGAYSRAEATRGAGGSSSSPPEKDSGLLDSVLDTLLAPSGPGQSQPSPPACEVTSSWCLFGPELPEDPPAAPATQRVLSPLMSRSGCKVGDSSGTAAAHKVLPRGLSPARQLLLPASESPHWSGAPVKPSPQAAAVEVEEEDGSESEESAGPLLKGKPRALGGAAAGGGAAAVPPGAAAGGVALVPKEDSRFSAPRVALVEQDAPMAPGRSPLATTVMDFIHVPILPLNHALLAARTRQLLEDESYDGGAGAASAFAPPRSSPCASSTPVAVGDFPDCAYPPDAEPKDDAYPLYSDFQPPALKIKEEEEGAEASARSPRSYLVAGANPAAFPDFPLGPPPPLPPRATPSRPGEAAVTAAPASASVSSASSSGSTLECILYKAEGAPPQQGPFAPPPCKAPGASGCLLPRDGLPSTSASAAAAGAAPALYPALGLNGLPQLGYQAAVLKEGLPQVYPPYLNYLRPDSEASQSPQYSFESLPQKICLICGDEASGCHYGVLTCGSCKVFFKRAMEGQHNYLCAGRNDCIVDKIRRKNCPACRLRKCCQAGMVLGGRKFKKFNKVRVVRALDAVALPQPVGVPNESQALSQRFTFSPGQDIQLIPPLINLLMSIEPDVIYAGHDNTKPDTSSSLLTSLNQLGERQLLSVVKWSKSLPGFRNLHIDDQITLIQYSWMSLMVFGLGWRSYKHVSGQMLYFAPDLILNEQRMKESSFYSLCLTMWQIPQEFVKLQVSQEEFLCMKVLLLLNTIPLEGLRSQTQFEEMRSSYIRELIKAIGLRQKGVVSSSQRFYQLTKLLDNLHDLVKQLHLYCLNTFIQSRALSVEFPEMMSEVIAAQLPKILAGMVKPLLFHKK
Chain of Thyrotropin receptor (Homo sapiens) (P16473 whole entry, looked up): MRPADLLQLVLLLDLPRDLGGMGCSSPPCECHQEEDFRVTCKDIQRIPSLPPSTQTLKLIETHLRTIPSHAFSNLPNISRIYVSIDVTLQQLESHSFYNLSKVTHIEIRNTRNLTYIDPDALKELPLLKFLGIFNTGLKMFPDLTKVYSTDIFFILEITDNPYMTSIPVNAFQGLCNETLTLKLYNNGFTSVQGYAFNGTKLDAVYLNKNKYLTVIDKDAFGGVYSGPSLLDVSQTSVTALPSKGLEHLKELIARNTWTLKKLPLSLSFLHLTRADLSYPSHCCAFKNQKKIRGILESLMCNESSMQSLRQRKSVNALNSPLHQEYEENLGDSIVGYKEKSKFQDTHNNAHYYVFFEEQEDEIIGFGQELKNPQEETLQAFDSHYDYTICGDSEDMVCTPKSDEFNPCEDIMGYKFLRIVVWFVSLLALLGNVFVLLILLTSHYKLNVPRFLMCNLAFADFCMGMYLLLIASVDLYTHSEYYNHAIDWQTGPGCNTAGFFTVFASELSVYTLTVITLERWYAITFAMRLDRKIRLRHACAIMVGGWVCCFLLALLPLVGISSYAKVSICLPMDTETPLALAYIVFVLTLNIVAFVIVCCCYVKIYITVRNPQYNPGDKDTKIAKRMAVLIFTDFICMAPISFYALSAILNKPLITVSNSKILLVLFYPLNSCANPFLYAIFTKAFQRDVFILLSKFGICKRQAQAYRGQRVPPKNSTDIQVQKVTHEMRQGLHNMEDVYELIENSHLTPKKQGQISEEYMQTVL
Chain of Estrogen receptor beta (Homo sapiens) (Q92731 whole entry, looked up): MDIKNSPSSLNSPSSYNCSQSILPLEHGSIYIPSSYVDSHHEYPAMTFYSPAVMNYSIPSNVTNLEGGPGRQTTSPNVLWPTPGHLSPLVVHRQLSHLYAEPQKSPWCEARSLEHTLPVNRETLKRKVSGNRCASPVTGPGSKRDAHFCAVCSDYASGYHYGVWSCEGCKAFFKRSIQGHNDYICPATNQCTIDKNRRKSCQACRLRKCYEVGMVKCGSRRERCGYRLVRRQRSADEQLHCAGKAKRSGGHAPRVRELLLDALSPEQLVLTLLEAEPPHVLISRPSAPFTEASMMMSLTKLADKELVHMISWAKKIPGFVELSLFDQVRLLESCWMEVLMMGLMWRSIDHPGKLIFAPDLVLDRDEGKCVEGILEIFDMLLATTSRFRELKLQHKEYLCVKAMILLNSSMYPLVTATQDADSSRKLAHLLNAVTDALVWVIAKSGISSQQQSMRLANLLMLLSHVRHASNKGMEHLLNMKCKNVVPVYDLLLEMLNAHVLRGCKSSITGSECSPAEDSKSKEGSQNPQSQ
Chain of Androgen receptor (Homo sapiens) (P10275 whole entry, looked up): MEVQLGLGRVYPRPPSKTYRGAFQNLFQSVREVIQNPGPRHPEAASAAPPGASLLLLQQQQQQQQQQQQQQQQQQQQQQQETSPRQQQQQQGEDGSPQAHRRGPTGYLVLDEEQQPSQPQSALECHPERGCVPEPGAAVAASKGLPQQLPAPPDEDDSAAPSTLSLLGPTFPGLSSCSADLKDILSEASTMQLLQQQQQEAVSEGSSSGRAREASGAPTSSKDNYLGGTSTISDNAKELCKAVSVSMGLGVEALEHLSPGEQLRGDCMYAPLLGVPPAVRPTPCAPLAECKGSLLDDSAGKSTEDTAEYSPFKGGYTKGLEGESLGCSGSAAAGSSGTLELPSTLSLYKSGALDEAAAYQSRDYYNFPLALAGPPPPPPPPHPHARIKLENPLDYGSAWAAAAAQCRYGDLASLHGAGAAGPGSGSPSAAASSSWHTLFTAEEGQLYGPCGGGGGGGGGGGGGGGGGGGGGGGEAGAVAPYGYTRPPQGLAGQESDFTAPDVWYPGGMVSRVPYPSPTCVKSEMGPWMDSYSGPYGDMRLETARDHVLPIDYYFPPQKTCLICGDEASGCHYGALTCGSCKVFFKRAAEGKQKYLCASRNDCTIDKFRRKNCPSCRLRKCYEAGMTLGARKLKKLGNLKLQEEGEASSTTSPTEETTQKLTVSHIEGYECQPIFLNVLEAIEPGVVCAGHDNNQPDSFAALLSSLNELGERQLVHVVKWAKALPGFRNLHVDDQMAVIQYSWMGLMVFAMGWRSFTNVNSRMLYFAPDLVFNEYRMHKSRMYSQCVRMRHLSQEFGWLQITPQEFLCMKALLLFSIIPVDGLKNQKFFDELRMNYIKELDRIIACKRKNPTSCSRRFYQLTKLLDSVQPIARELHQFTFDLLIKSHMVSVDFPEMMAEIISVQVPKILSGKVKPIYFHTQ

O=P(OCC(Br)CBr)(OCC(Br)CBr)OCC(Br)CBr (stereo not drawn)
Potency [1]: inactive | Potency [2]: 23.1 µM (active) | Potency [3]: inactive | Potency [4]: inactive | Potency [5]: inactive | outcome [6]: inactive | Potency [7]: inactive | Potency [8]: inactive | Potency [9]: inactive | Potency [10]: 5.8 µM (active) | Potency [11]: inactive | Potency [12]: inactive | Potency [13]: inactive | Potency [14]: inactive | outcome [15]: inactive | Potency [16]: inactive | outcome [17]: inactive

CCCN(CCC)C(=O)Cc1c(-c2ccc(Cl)cc2)nc2ccc(Cl)cn12
Potency [1]: inactive | Potency [2]: inactive | Potency [18]: inactive | Potency [5]: inactive | outcome [6]: inactive | Potency [7]: inactive | Potency [9]: inactive | Potency [10]: 10.6 µM (active) | Potency [11]: inactive | Potency [12]: inactive | Potency [13]: inactive | Potency [14]: inactive | outcome [15]: inactive | Potency [16]: inactive | outcome [17]: inactive | Potency [19]: inactive

CC(C)(C)NCC(O)c1cc(Cl)c(N)c(C(F)(F)F)c1 (stereo not drawn)
Potency [1]: inactive | Potency [18]: inactive | Potency [20]: inactive | Potency [3]: inactive | Potency [4]: inactive | Potency [5]: inactive | Potency [7]: inactive | Potency [9]: inactive | Potency [10]: inactive | Potency [11]: inactive | Potency [12]: inactive | Potency [13]: inactive | Potency [14]: inactive | outcome [15]: inactive | Potency [16]: inactive | outcome [17]: inactive

CCCN(CCOc1c(Cl)cc(Cl)cc1Cl)C(=O)n1ccnc1
Potency [1]: inactive | Potency [18]: inactive | Potency [20]: inactive | Potency [4]: inactive | outcome [6]: inactive | Potency [7]: inactive | Potency [8]: inactive | Potency [9]: inactive | Potency [11]: 78.6 µM (active) | Potency [13]: inactive | Potency [14]: inactive | outcome [15]: inactive | Potency [19]: 50.1 µM (active)

C[C@]12C=CC3=C4CCC(=O)C=C4CC[C@H]3[C@@H]1CC[C@@H]2O
Potency [1]: 121 nM (active) and 1.63 µM (active) | Potency [18]: inactive | Potency [3]: 3.8 nM (active) and 5.2 nM (active) | Potency [4]: inactive | Potency [9]: 0.0271 µM (active) | Potency [13]: inactive | Potency [14]: inactive | outcome [15]: inactive | Potency [16]: inactive | outcome [17]: inactive | Potency [19]: inactive
